From PubChem
GALR2 ag: activates the human galanin receptor 2; 140,000 tested, 0.48% active; O43603; AID 803; activation, % (test concentration not listed); GALR2-expressing cells, agonist activation read-out; in the data active means activation above about 5%, passing the limit was not always enough;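 further: 0% = vehicle buffer wells and 100% = reference agonist at full effect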
GALR2 blocker: blocks the human galanin receptor 2. AID 828. O43603. inhibition, % at 4 µM. 140,000 tested, 0.39% active. GALR2-expressing cells, antagonist mode;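 further: cells stimulated with galanin 1-16 at roughly its EC80; 0% = agonist challenge control and 100% = basal control without agonist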
S1P2 antag: blocks the human S1P2 receptor; AID 736; cell-based S1P2 antagonist assay, inhibition at 5 uM; O95136; 97,000 tested, 0.21% active; inhibition, % at 5 µM; in the data active means inhibition above about 45%;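 further: CRE beta-lactamase reporter cells expressing human S1P2 stimulated with S1P; 0% = agonist at EC80 alone and 100% = agonist plus reference antagonist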
Target sequence (O95136 whole entry, looked up): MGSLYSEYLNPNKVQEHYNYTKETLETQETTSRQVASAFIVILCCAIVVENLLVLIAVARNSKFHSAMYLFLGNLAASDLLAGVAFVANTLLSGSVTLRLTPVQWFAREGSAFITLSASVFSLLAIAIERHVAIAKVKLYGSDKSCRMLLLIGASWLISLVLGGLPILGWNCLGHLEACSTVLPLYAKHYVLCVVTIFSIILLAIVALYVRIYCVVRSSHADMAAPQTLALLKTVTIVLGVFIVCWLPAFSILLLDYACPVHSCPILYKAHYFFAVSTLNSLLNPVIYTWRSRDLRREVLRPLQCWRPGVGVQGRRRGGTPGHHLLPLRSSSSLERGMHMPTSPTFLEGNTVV
S1P2 agonist: agonists of human S1P2 receptor | O95136 | 97,000 tested, 0.46% active | activation, % at 4.5 µM | S1P2-expressing cell line, agonist reporter read-out; in the data active means activation above about 16%;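 further: 0% = vehicle low control and 100% = maximal reference agonist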
GALR2 blk conf: GALR2 (human) antagonism confirmed | AID 866 | 480 tested, 60% active | shares compounds with GALR2 blocker | inhibition, % at 4 µM | GALR2-expressing cells, antagonist mode, inhibition;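 further: cells stimulated with galanin at about its EC80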
BLA inh counter: inhibits beta-lactamase reporter in GALR2 antagonist counterscreen; shares compounds with GALR2 blocker; CHO NFAT-BLA reporter, beta-lactamase FRET, thapsigargin-stimulated; inhibition, % at 4.2 µM; 480 tested, 36% active;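 active means inhibition above the mean inhibition across tested compounds plus 3 SD, cut at about 27% in these data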;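 further: 0% = 500 nM thapsigargin stimulated wells and 100% = unstimulated BSA only wells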
An asterisk follows results filed as active; . = not tested or not shown; ! = not confirmed by another sample. Sampled rows, rich in hits. Any-hit rate of the full collection: about 1.2%. Unless noted, no stated cut-off is given here; in the data, active means inhibition above about 27%; inactive means the rest.

SMILES | GALR2 ag | GALR2 blocker | S1P2 antag | S1P2 agonist | GALR2 blk conf | BLA inh counter
COc1coc(C(O)CN)cc1=O (stereo unspecified) | -3 | 3 | . | . | . | .
CCc1nc(N2CCN(Cc3ccc4c(c3)OCO4)CC2)c2oc3ccccc3c2n1 | -1 | 3 | -32 | -9 | . | .
N#C/C(=C\c1ccc(OC(=O)c2cccs2)cc1)c1nc2ccccc2[nH]1 | -2 | -8 | . | . | . | .
CC(C)Nc1ncnc2c1cnn2-c1ccccc1 | -2 | 9 | 21 | -3 | . | .
COc1cccc(-c2nnc(-c3ccc(C(F)(F)F)cc3)o2)c1OC | -2 | -3 | 12 | -1 | . | .
COc1ccc(NS(=O)(=O)Cc2ccccc2Cl)cn1 | 0 | 2 | 20 | -6 | . | .
O=c1[nH]c(SCc2nc3ccccc3c(=O)n2-c2ccccc2C(F)(F)F)nc2ccccc12 | 1 | -2 | . | . | . | .
Clc1ccc(OCCN2CCN(c3ncnc4sccc34)CC2)cc1 | 0 | 40* | . | . | 49* | 14
CC(C)c1c(C#N)c(N)nc(SCC(=O)c2cc3ccccc3oc2=O)c1C#N | 2 | 2 | . | . | . | .
N#CC(C#N)=C1C=CC=CN1/C(=C\c1ccco1)C(=O)c1ccc(-c2ccccc2)cc1 | 0 | 28* | . | . | 41* | 33*
Cc1ccc(OCc2nnc(SCC(=O)NCc3ccco3)n2C)cc1 | -1 | -4 | -11 | -4 | . | .
COC(=O)C1=C(SC)N(c2ccc(OC)cc2)C(c2ccccc2)CC1=O (stereo unspecified) | 0 | -17 | . | . | . | .
CC1=C(C)/C(=N\OS(=O)(=O)c2ccc(C)cc2)C=CC1=O | -1 | 85* | . | . | 70* | 64*
COc1ccc2oc(=O)c(C(=O)Oc3ccc(NC(C)=O)cc3)cc2c1 | -1 | -7 | 3 | -6 | . | .
Cc1ccc(-n2c(Cl)c(Cl)nc(Cl)c2=O)cc1 | 2 | 81* | . | . | 92* | 99*
CCOc1ccc(C(=O)C(CCC(CN(C)C)C(=O)c2ccc(OCC)cc2)CN(C)C)cc1 (stereo unspecified) | 3 | 39* | . | . | 28* | 30*
O=[N+]([O-])c1cc(C=Nc2ccc3ccccc3c2)ccc1Br | -2 | 33* | . | . | 13 | 5
Cc1cc(C)cc(NC(=S)N2CCN(CCO)CC2)c1 | -1 | 4 | . | . | . | .
CCN(c1ccc(OCC(=O)OCC(=O)Nc2ccc(F)c(F)c2F)cc1)S(=O)(=O)c1ccccc1 | -1 | 4 | . | . | . | .
C#CCSc1nc(-c2ccccc2)cc(C(F)(F)F)c1C#N | -1 | 6 | -4 | -2 | . | .
CCOC(=O)Nc1ccc2c(c1)N(C(=O)CN1CCN(C)CC1)c1ccccc1S2 | -1 | 1 | -5 | 2 | . | .
CC(CN(C)Cc1ccccc1)OC(=O)c1cccc(F)c1 (stereo unspecified) | 1 | 5 | . | . | . | .
CCOC(=O)N1CCN(C(=O)c2ccc(NC(=O)c3ccc(C)cc3)cc2)CC1 | 1 | 28* | -2 | -7 | 30* | 19
CCc1ccc2c(c1)C1(NN=C(c3cccc4ccccc34)S1)C(=O)N2 (stereo unspecified) | 1 | 29* | 27 | -7 | 13 | 10
CC1=NNC(=O)/C1=C\c1cn(-c2ccccc2)nc1-c1cccs1 | -1 | 31* | . | . | -2 | 22
SMILES | GALR2 ag | GALR2 blocker | S1P2 antag | S1P2 agonist | GALR2 blk conf | BLA inh counter
COc1cc(Nc2cc(C)nc3ncnn23)cc(OC)c1 | -2 | 30* | . | . | 4 | 5
CNc1nc2cc([N+](=O)[O-])c([N+](=O)[O-])cc2nc1NC | -2 | 54* | . | . | 65* | 10
CC(=O)C(=Nc1ccccc1Cl)NNc1ccc(Cl)cc1 | -2 | 28* | -31 | -4 | 14 | 0
CC1=C(C(=O)OC2CCCCCCC2)C(c2cc3c(cc2Br)OCO3)CC(=O)N1 (stereo unspecified) | -2 | 2 | -22 | -7 | . | .
O=C(c1ccc(S(=O)(=O)c2ccc(F)cc2)c([N+](=O)[O-])c1)N1CCCCCC1 | -1 | 31* | . | . | 37* | 14
O=C(OCn1ncc(Br)c(Br)c1=O)c1ccccc1Cl | -3 | 79* | 51* | -5 | 95* | 97*
COc1cccc(-n2nnnc2S(C)(=O)=O)c1 | -3 | 33* | 17 | -7 | 55* | 58*
Cc1cccc(NC(=S)NC(=O)c2ccco2)n1 | -1 | 7 | . | . | . | .
O=S(=O)(Nc1cc(Sc2cccc3cccnc23)c(O)c2ccccc12)c1ccccc1 | 0 | 31* | . | . | 24 | 10
N#Cc1c(-c2ccccc2F)cc(C2CC2)nc1SCC(=O)c1cccs1 | -1 | 28* | . | . | 32* | 32*
O=C(NCC(=O)N1CCCC1C(=O)O)OC1CCCCC1 (stereo unspecified) | -3 | 5 | 4 | -6 | . | .
O=C(OCC(=O)N1CCN(C(=O)c2ccco2)CC1)c1cc(-c2cccc(Br)c2)nc2ccccc12 | -1 | -6 | -3 | 0 | . | .
CC(=O)/C=C/n1c(=S)oc2ccccc21 | -2 | 42* | . | . | 77* | 65*
CC1(C)CC(=O)/C(=C\c2cccc([N+](=O)[O-])c2)C(C)(C)N1 | -1 | 27* | . | . | 34* | 13
O=c1c2[nH]c3ccccc3c2ncn1CCC1=CCCCC1 | 0 | 11 | -13 | 1 | . | .
O=[N+]([O-])c1ccc(N/N=C/c2c[nH]c3ccccc23)cc1 | -4 | 36* | 34 | -11 | 25 | 30*
CC(=O)c1c(C)[nH]c(C(=O)OCC(=O)Nc2ccc(C)cc2[N+](=O)[O-])c1C | -1 | 40* | . | . | 49* | 11
N#Cc1c(NC(=O)/C=C/c2ccco2)sc2c1CCCC2 | 5.9* | 31* | . | . | 32* | 64*
N#Cc1cc(Oc2cccc3cccnc23)c(-n2nnc3ccccc32)cc1C#N | -6 | 39* | -2 | -6 | 18 | 13
Cc1c(C(=O)Nc2cccc(Cl)c2)c2ccccn2c1CCc1ccncc1 | -2 | 33* | . | . | 15 | 15
Cn1nc(CC(=O)Nc2ccc3c(c2)OCCO3)c2ccccc2c1=O | -1 | 36* | . | . | 42* | 17
CC(=O)c1cc(-c2ccccc2)n(CC(=O)Nc2ccc(C)c(C)c2)c1C | -1 | 0 | . | . | . | .
COC(=O)c1cn[nH]c1NC(=S)Nc1ccc(C)cc1Cl | -2 | 11 | -19 | -11 | . | .
CNc1c([N+](=O)[O-])ncn1C | -4 | 2 | -5 | -2 | . | .
O=S(=O)(NCc1ccncc1)c1ccc(Br)s1 | -2 | 37* | . | . | 44* | 8
SMILES | GALR2 ag | GALR2 blocker | S1P2 antag | S1P2 agonist | GALR2 blk conf | BLA inh counter
CC(Cc1cccs1)NC(=O)Nc1cccc(Cl)c1 (stereo unspecified) | -4 | 5 | -12 | -7 | . | .
O=S(=O)(NCC1CCCO1)c1ccc(S(=O)(=O)N(Cc2ccc(F)cc2)Cc2ccco2)cc1 (stereo unspecified) | -1 | -13 | . | . | . | .
O=C(NC(=S)NCCCN1CCOCC1)c1ccc([N+](=O)[O-])cc1 | 0 | -4 | . | . | . | .
O=C(OCn1ncc(Br)c(Br)c1=O)c1ccc(F)cc1 | -5 | 79* | 54* | -2 | 92* | 95*
O=C(Cc1cccs1)Nc1cccc(-c2nc3cc4ccccc4cc3[nH]2)c1 | 0 | 28* | . | . | 30* | 10
Cc1ccc(-n2c(-c3ccc(Br)cc3)c[n+]3c2CCc2ccc4cccnc4c2-3)cc1 | 1 | 59* | 88* | -6 | 31* | 61*
